The values that follow come from PubChem BioAssay (EPA / NIEHS).

As usually defined, the AC50 is the concentration giving half of the maximal activity seen.

Assay [1] is described as follows: BSK_3C_SRB: Viability Assessment in the BioMAP Diversity Plus: 3C Assay (AID 2283023).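 Further: fitted both ways against DMSO so a hit may be signal rise or drop.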 The settings on record: primary human endothelial cells (HUVEC). A digest of the protocol:
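HUVEC, 24 h post-dose; 10% TCA fix, 0.1% SRB stain, A560 nm. Bidirectional curve fit vs DMSO negative control.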

Read-out in assay [2]: Matrix Metallopeptidase 1 (MMP1), MMP1 (gene 4312)
The assay can be described thus: BSK_BE3C_MMP1: BioMAP Diversity Plus: BE3C Assay for Matrix Metallopeptidase 1 (MMP1) Biomarker Activity (AID 2283024). The conditions noted are these: primary human bronchial epithelial cells; actives raise or lower the signal. A digest of the protocol:
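Primary human bronchial epithelial cells were dosed with test chemicals, and MMP1 levels were measured by ELISA 24 h later. Data were fitted bidirectionally against DMSO as the negative control and activity baseline.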

Assay [3] is described as follows: BSK_3C_Vis: BioMAP Diversity Plus: 3C Assay for Morphology Visualization (AID 2283025).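 Further: fitted both ways so gain or loss versus DMSO counts.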 The settings on record: primary human endothelial cells (HUVEC). A digest of the protocol: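 Human umbilical vein endothelial cells in the 3C system were imaged by light microscopy 24 h after chemical dosing to record cell morphology. Activity was fitted bidirectionally against DMSO as negative control and baseline; the endpoint serves as a background control.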

Read-out in assay [4]: Pselectin, SELP (gene 6403)
The assay can be described thus: BSK_4H_Pselectin: BioMAP Diversity Plus: 4H Assay for Pselectin Biomarker Activity (AID 2283026). The conditions noted are these: primary human endothelial cells (HUVEC); actives raise or lower the signal. A digest of the protocol: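 Primary human umbilical vein endothelial cells were exposed to test chemical for 24 h, then cell-surface P-selectin was quantified by ELISA. Activity was fitted bidirectionally against DMSO as negative control and baseline.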

Assay [5] is described as follows: BSK_BE3C_SRB: Viability Assessment in the BioMAP Diversity Plus: BE3C Assay (AID 2283028).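 On AC50: fitted both ways so AC50 may mark signal gain or loss versus DMSO.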 The conditions noted are these: primary human bronchial epithelial cells. A digest of the protocol: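 Primary human bronchial epithelium; chemical dosing, 24 h; 10% TCA fix, 0.1% SRB stain, A560; bidirectional fit vs DMSO baseline.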
Read-out in assay [6]: Thrombomodulin, THBD (gene 7056)
The assay can be described thus: BSK_3C_Thrombomodulin: BioMAP Diversity Plus: 3C Assay for Thrombomodulin Biomarker Activity (AID 2283029). The conditions noted are these: primary human endothelial cells (HUVEC); actives raise or lower the signal. A digest of the protocol: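 Primary human umbilical vein endothelial cells (3C system) were exposed to chemical for 24 h, then thrombomodulin levels were measured by ELISA. Activity was fitted bidirectionally against the DMSO negative control as baseline.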

Read-out in assay [7]: Urokinase-type plasminogen activator receptor (uPAR), PLAUR (gene 5329)
The assay can be described thus: BSK_4H_uPAR: BioMAP Diversity Plus: 4H Assay for Urokinase-type plasminogen activator receptor (uPAR) Biomarker Activity (AID 2283030). The conditions noted are these: primary human endothelial cells (HUVEC); actives raise or lower the signal. A digest of the protocol: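 HUVEC, 24 h post-dose; uPAR by ELISA; bidirectional fit vs DMSO baseline.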

Read-out in assay [8]: Vascular endothelial growth factor receptor 2 (Homo sapiens) (UniProt P35968)
The assay can be described thus: BSK_4H_VEGFRII: BioMAP Diversity Plus: 4H Assay for Vascular endothelial growth factor receptor 2 (VEGFR2) Biomarker Activity (AID 2283031).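 On AC50: cell-surface VEGFR2 protein level quantified by ELISA.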 The conditions noted are these: primary human endothelial cells (HUVEC); actives raise or lower the signal. Summed up:
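HUVEC (human primary), 4H system; 24 h post-dose; VEGFRII by ELISA; bidirectional curve fit vs DMSO baseline; gain or loss of signal scored.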

Assay [9] concerns the target human Vitamin D Receptor (VDR), VDR (gene 7421) (UniProt P11473). The assay can be described thus: ATG_VDR_TRANS: Attagene TRANS-FACTORIAL HepG2 Assay for human Vitamin D Receptor (VDR) (AID 2283022; active means hit-call score of the fitted dose curve at least 0.9, where 1 is the maximum). Summed up: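 RT-PCR/capillary electrophoresis read-out of reporter mRNA induction in transiently transfected HepG2; 24 h dosing; chimeric NR-Gal4 (TRANS format); gain-of-signal fit against DMSO baseline.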

Assay [10] in a line: BSK_4H_SRB: Viability Assessment in the BioMAP Diversity Plus: 4H Assay (AID 2283027).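 Further: cells exposed to compound for 24 h before staining.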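 On AC50: curves fitted both ways versus DMSO so AC50 may be loss or gain.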 The settings on record: primary human endothelial cells (HUVEC). Summed up: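 Human umbilical vein endothelial cells, 24 h after chemical dosing; total protein measured by 0.1% sulforhodamine B staining after 10% TCA fixation, read at 560 nm. Bidirectional fitting against DMSO.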

Each structure is given as a SMILES string. Records with an inconclusive call do not appear. Some structures have more than one record in an assay (separate samples or runs), and their calls can disagree. Activity calls are given as the source filed them. How the source made its calls, unless noted: active means hit-call score of the fitted dose curve at least 0.9, where 1 is the maximum; inactive means score below 0.9.

Chain of human Vitamin D Receptor (VDR), VDR (gene 7421) (P11473 whole entry, looked up, the tested form may be a part): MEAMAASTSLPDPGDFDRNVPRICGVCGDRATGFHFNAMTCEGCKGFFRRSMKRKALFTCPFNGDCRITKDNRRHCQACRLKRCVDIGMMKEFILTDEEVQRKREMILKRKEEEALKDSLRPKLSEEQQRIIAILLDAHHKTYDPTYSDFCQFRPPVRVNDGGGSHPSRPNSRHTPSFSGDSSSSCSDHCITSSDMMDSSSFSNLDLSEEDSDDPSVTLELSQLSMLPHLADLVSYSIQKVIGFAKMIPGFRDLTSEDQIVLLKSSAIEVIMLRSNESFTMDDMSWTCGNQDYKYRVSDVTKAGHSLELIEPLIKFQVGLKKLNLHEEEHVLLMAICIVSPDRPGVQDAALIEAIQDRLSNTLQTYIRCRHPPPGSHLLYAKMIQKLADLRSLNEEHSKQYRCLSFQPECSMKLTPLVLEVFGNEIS

`CCCCOCCO`: the result in assay [1], in assay [2], in [3], in assay [4], in assay [5] and in assay [6] was inactive. In addition, the outcome in [7] and in assay [8] was inactive.

`COC(=O)CCCCC(=O)OC`: the outcome in [9], in assay [1], in assay [2], in [3], in assay [4] and in [5] was inactive. Moreover, the outcome in [6], in assay [7] and in [8] was inactive.

With `COc1ccc([N+](=O)[O-])cc1N`, the result in [1], in assay [2], in [3], in [4], in assay [5] and in assay [6] was inactive. In addition, the result in assay [7] and in assay [8] was inactive.

For the compound `CC(C)(C)c1cccc(C(C)(C)C)c1O`, the outcome in assay [1], in [2], in assay [3], in assay [4], in assay [5] and in assay [6] was inactive. Besides, the outcome in assay [7] and in assay [8] was inactive.

For the compound `O=C(O)c1ccccc1C(c1ccc(O)cc1)c1ccc(O)cc1`, the outcome in assay [1], in assay [2], in assay [3], in assay [4], in assay [5] and in [6] was inactive. The outcome in [7] and in assay [8] was inactive.

In the case of `NCC(F)(F)C(F)(F)C(F)(F)C(F)(F)C(F)(F)C(F)(F)C(F)(F)F`, the compound was called inactive in assay [9], in assay [1], in assay [2], in assay [4], in [5] and in assay [6]. Further, the outcome in assay [7] and in [8] was inactive. In assay [8], the concentration at half-maximal activity (AC50) was 7.22 µM (active).

Take `CC(C)(C)c1ccc(O)c(C(C)(C)C)c1`: the compound was called inactive in assay [9], in assay [6] and in [8]. Besides, the AC50 in assay [1] is 9.68 µM (active); in [2], 32.4 µM (active); in assay [3], 6.71 µM (active); in assay [4], 7.52 µM (active); in [5] it was 32 µM (active); in assay [7], 10.6 µM (active).

Turning to `CCc1nn(C2CCCCC2)c2cc(C3(C#N)CCC(C(=O)O)CC3)ccc12` (stereo not given), the result in [9], in assay [2], in [5], in assay [6] and in assay [8] was inactive. Also, the AC50 was 5.08 µM (active) in [1], 39 µM (active) in assay [3], 4.25 µM (active) in [4] and 4.94 µM (active) in [7].

`CC[C@H](c1ccc(O)cc1)[C@@H](CC)c1ccc(O)cc1`: the result in assay [9] and in [8] was inactive. Also, the AC50 is 27.9 µM (active) in assay [1]; 38 µM (active) in [2]; 22.3 µM (active) in assay [3]; 20.3 µM (active) in [4]; 35.8 µM (active) in [5]; 31 µM (active) in [6]. For the same compound, the AC50 in [7] is 26 µM (active).

In the case of `CCCCCCCCC(=O)O`, the outcome in assay [1], in assay [2], in assay [3], in assay [4], in [10] and in assay [5] was inactive. Besides, the outcome in assay [6], in assay [7] and in assay [8] was inactive.

On to `CN(C)C=O`, for which the outcome in assay [1], in assay [2], in assay [3], in assay [4], in assay [10] and in assay [5] was inactive. For the same compound, the result in assay [6], in assay [7] and in assay [8] was inactive.

As for `ClC1=C(Cl)C(Cl)(Cl)C(Cl)=C1Cl`, the call in [9] and in assay [8] was inactive. Moreover, the AC50 in assay [1] is 5.75 µM (active); in assay [2] it was 10.7 µM (active); in assay [3] it was 7.95 µM (active); in [4], 5.42 µM (active); in assay [5] it was 6.99 µM (active); in [6] it was 10.3 µM (active). Also, in assay [7], the AC50 is 5.91 µM (active).

On to `CCCCCCCCOC(=O)CCCCCCCCC(=O)OCCCCCCCC`, for which the outcome in [1], in [2], in [3], in assay [4], in assay [5] and in assay [6] was inactive. In addition, the result in assay [7] and in [8] was inactive.

Consider `C=C(C)C(=O)OCCC(F)(F)C(F)(F)C(F)(F)C(F)(F)C(F)(F)C(F)(F)F`, for which the compound was called inactive in assay [9], in [1], in assay [2], in assay [3], in [4] and in assay [5]. For the same compound, the result in [6], in assay [7] and in [8] was inactive.

As to `OCCC(F)(F)C(F)(F)C(F)(F)C(F)(F)C(F)(F)C(F)(F)F`, the results for the AC50 in assay [1], in [4] and in assay [8] were 57.7 µM (active), 46.8 µM (active) and 7.51 µM (active), respectively. Further, the outcome in assay [1], in assay [2], in assay [3], in assay [4], in [5] and in assay [6] was inactive. In addition, the result in assay [7] and in assay [8] was inactive.

As for `O=c1c(-c2ccc(O)cc2)coc2cc(O)ccc12`, the outcome in assay [1], in assay [2], in [3], in [10], in assay [5] and in assay [6] was inactive. Also, the result in assay [7] and in assay [8] was inactive. Moreover, the AC50 in assay [4] is 20 µM (active).

Regarding `C#C[C@]1(O)CC[C@H]2[C@@H]3CCC4=CC(=O)CC[C@@H]4[C@H]3CC[C@@]21C`, the AC50 was 5.17 µM (active) in [1], 17.1 µM (active) in assay [10], 11 µM (active) in [7] and 20 µM (active) in [8]. In addition, the outcome in assay [2], in assay [3], in assay [4], in [5] and in [6] was inactive.
